Rows were chosen to be rich in hits. Some 2.7% of all compounds tested hit in one or more screens of this group.
Nrf2 inh: Nrf2 qHTS screen for inhibitors; AID 504444, 2011; Potency, µM (top dose mostly 46 µM), for the others: at the highest dose activity change, negative = inhibition, actives largely listed as inhibitors; 2.1% of 360,000 active; A549 ARE-Fluc reporter, luciferase luminescence, 18-24 h; note: potency is the fitted concentration of half-maximal effect; % is set by controls: 0 for no effect and ±100 for the full control effect; nearly all actives have a fitted effect of over 60% in size
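A549 ARE_Fluc cells (5000/well, 5% FBS OPTI-MEM) pre-incubated 2 h, then treated with compounds 18-24 h at 37C/5% CO2 in concentration-response. CellTiter-Fluor viability read first; BugLite luciferase luminescence after 15 min at room temperature gives Nrf2 activity.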
12-LOX inh: Primary qHTS assay for inhibitors of human arachidonate 12S-lipoxygenase (ALOX12): Round 2; AID 1671190, 2021; 1.1% of 580,000 active; Potency, µM (titrated, usually from 108 µM), without a hit: at the highest dose activity change, negative = inhibition, most hits filed as inhibitors; purified 12hLO, xylenol orange hydroperoxide absorbance; Polyunsaturated fatty acid lipoxygenase ALOX12 (Homo sapiens), P18054; note: potency is the fitted concentration of half-maximal effect; % is set by controls: 0 for no effect and ±100 for the full control effect
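Purified human 12hLO at 150 nM in 25 mM Hepes, 0.01% Triton X-100, pH 7.0, preincubated 15 min at room temperature with compound. Reaction started with 40 uM arachidonic acid, 30 min at room temperature. Hydroperoxide measured by Fe-xylenol orange, 573/405 nm absorbance ratio.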
IDH1 R132H inh: qHTS for Inhibitors of mutant isocitrate dehydrogenase 1 (IDH1): qHTS; Isocitrate dehydrogenase [NADP] cytoplasmic (Homo sapiens), O75874; IDH1-R132H enzyme, NADPH consumption, diaphorase/resazurin fluorescence; Potency, µM (doses to about 76.6 µM), for the others: at the top dose activity change, negative = inhibition, most hits filed as inhibitors; 0.093% of 390,000 active; note: potency is the fitted concentration of half-maximal effect; % is set by controls: 0 for no effect and ±100 for the full control effect; nearly all actives have a fitted effect of over 65% in size
Target sequence (O75874 whole entry R132H, stated change not applied): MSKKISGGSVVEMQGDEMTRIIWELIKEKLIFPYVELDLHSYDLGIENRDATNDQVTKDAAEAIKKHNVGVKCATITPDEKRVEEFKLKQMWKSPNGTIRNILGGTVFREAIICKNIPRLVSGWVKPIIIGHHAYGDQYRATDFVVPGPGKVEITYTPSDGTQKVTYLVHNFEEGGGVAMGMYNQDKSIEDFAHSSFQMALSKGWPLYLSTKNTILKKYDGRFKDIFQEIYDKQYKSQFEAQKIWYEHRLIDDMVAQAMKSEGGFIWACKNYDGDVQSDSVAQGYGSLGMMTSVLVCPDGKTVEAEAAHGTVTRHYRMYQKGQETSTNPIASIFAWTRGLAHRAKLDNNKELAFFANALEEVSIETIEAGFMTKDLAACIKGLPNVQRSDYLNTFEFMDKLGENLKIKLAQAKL
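IDH1-R132H (0.5 ug/mL dispensed) in pH 7.5 Tris buffer was preincubated 30 min with compound, then given a substrate mix of 0.016 mM NADPH and 2 mM alpha-KG for 80 min at room temperature; remaining NADPH was read by diaphorase/resazurin fluorescence.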
Nrf2 ARE act: qHTS of Nrf2 Activators; 0.31% of 410,000 active; Potency, µM (series often up to 46.1 µM), for the others: at the highest dose activation, most hits filed as activators; AID 624171, 2012; AREc32 ARE-luciferase reporter (MCF7-derived line), luminescence, 24 h; note: potency is the fitted concentration of half-maximal effect; % of control where 0% means no effect; nearly all actives have a fitted effect of over 65% in size
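Quantitative high-throughput format: AREc32 reporter cells, 1000 per well, received compound by pin transfer and were incubated 24 hr at 37 deg C, 5% CO2, before Steady-Glo luminescence detection.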
A549 tox: Nrf2 qHTS screen for inhibitors: counterscreen for cytotoxicity; A549 ARE-Fluc cells, CellTiter-Fluor viability, 18-24 h; Potency, µM (titrated, usually from 46 µM), without a hit: top-dose activity change, negative = cytotoxicity, usual class: inhibitors; 0.16% of 390,000 active; AID 504648, 2011; note: potency is the fitted concentration of half-maximal effect; % is set by controls: 0 for no effect and ±100 for the full control effect
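A549 ARE-Fluc cells in 5% FBS OPTI-MEM, 5000 cells/well, rested 2 h then exposed to compounds in concentration-response for 18-24 h at 37 °C. Viability by CellTiter-Fluor fluorescence (Ex 405/Em 525) after 30 min; luciferase luminescence (BugLite, 15 min, RT) read afterwards.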
LDHA inh: qHTS assay for inhibitors of human lactate dehydrogenase; 0.15% of 480,000 active; purified LDHA, NADH/diaphorase-resazurin fluorescence; stronger effect = lower value; L-lactate dehydrogenase A chain (Homo sapiens), P00338; AID 1347041, 2019; activity change, % (values are at about 110 or 230 µM); in the data active = activity change below about -30%; inconclusive = mostly about -25% to -30%;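 note: plate controls were DMSO wells for no effect and wells without enzyme for full effect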
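Human LDH5 (2 nM) was incubated with 0.06 mM NADH and 0.2 mM pyruvate for 5 min at room temperature in Tris pH 7.4. Remaining NADH was coupled through diaphorase/resazurin, and resorufin fluorescence was read at 0 and 20 min.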
An asterisk follows results filed as active; [ ] = dose if it differs, or a comment. Unless noted, calls come from the whole dose curve; as a rule, active = well fitted curve in the direction sought with a large enough effect; inconclusive = small, poorly fitted or top-dose-only effect, or another doubt; inactive = no such curve, though single readings can be large; an effect the other way counts as inactive or inconclusive.

Results for CN(C)CCNC(=O)/C(=C/c1ccc(-c2ccc(Cl)cc2Cl)o1)NC(=O)c1ccccc1 ?
Nrf2 inh: -4.1%; 12-LOX inh: 44.7µM*; IDH1 R132H inh: 2.4%; Nrf2 ARE act: -2.6%; A549 tox: 2.1%; LDHA inh: -5.1

What do the screens show for `CC1=NN(c2ccccc2)C(=O)C1C(=S)SC1CC(=O)NC1=O` (stereo not drawn)?
12-LOX inh: inconclusive; IDH1 R132H inh: 6.3%; Nrf2 ARE act: inconclusive; LDHA inh: 2.5

How did COc1cccc(Nc2nc(-c3ccc(CNC(C)=O)cc3)cs2)c1 do in these assays?
12-LOX inh: 15.8µM*; LDHA inh: -0.5

Results for CCc1cccc(NS(=O)(=O)c2ccc3c(c2)n(C)c(=O)n3C)c1 ?
Nrf2 inh: 13µM*; 12-LOX inh: 24.9%; IDH1 R132H inh: 3.4%; Nrf2 ARE act: 2.2%; A549 tox: -5.6%; LDHA inh: 0.1

How did Cc1cc(C)c(NS(=O)(=O)c2cccc3cccnc23)c(C)c1 do in these assays?
Nrf2 inh: 0.4%; 12-LOX inh: 3.5%; IDH1 R132H inh: 12.2%; Nrf2 ARE act: -0.2%; A549 tox: 0.4%; LDHA inh: -1.0

How did Nc1nnc(-c2ccncc2)s1 do in these assays?
Nrf2 inh: 8.0%; 12-LOX inh: -25.5%; IDH1 R132H inh: -2.4%; Nrf2 ARE act: 0.0%; A549 tox: 0.1%; LDHA inh: 0.4

What do the screens show for `O=C1NN(c2ccc(Br)cc2)C(=O)/C1=C\c1ccc(O)cc1O`?
Nrf2 inh: 5.1%; 12-LOX inh: 39.8µM*; IDH1 R132H inh: -9.1%; Nrf2 ARE act: 2.9%; A549 tox: -3.2%; LDHA inh: -8.3

Results for O=C(Nc1ccc(F)cc1F)c1csc(-c2cccs2)n1 ?
Nrf2 inh: inconclusive; 12-LOX inh: 0.0%; IDH1 R132H inh: -0.1%; Nrf2 ARE act: 10µM*; A549 tox: -0.6%; LDHA inh: -9.5

Results for Brc1ccc(/C=N/Nc2ccccn2)cc1 ?
Nrf2 inh: inconclusive; 12-LOX inh: -7.2%; IDH1 R132H inh: -9.6%; Nrf2 ARE act: 12.6µM*; A549 tox: 2.1%; LDHA inh: -1.7

Results for Fc1ccc(/C=N/Nc2ccc(Cl)c(Cl)c2)cc1 ?
12-LOX inh: 2.24µM*; LDHA inh: -1.2

Results for CC(C)N(C(=O)[C@H]1C[C@H](CC(=O)NCC23CC4CC(CC(C4)C2)C3)C(=O)N2CCc3c([nH]c4cc(-c5ccco5)ccc34)[C@]12C)C(C)C ?
Nrf2 inh: inconclusive; 12-LOX inh: -79.2%; IDH1 R132H inh: -3.4%; Nrf2 ARE act: -1.0%; A549 tox: -21.2%; LDHA inh: 2.7

How did CC(=O)c1ccccc1OCc1ccccc1 do in these assays?
12-LOX inh: 7.9%; LDHA inh: 11.3

How did CCC(=NCCc1c(C)[nH]c2ccc(OC(F)(F)F)cc12)C1=C(O)CC(c2ccccc2)CC1=O (stereo not drawn) do in these assays?
Nrf2 inh: 20.6µM*; 12-LOX inh: -11.1%; IDH1 R132H inh: 7.5%; Nrf2 ARE act: 2.5%; A549 tox: inconclusive; LDHA inh: 2.9

Results for CC(NC(=S)NCc1ccc(F)cc1)c1ccncc1 (stereo not drawn) ?
12-LOX inh: 48.5%; LDHA inh: 9.6

What do the screens show for `NC(=O)c1c(NC(=O)c2ccc(F)cc2)sc2c1CCC2`?
Nrf2 inh: inconclusive; 12-LOX inh: 17.8µM*; IDH1 R132H inh: -4.4%; Nrf2 ARE act: 9.1%; A549 tox: -3.6%; LDHA inh: -2.6

Results for CC(C)NC(=O)c1ccc(I)c(Br)c1 ?
12-LOX inh: 3.4%; LDHA inh: 5.7

What do the screens show for `Cc1ccc(C)c(NC(=O)c2cc3c(cc2C)OCCCO3)c1`?
12-LOX inh: 20.2%; LDHA inh: -1.0

What do the screens show for `CCOc1ccc(/C=C2\SC(=O)N(c3ccc(O)cc3)C2=O)cc1OC`?
Nrf2 inh: 0.0%; IDH1 R132H inh: inconclusive; Nrf2 ARE act: 0.0%; A549 tox: -10.0%; LDHA inh: 0.8

Results for CNc1ccccc1C(C)(C)c1cc(-c2ccc(F)cc2)no1 ?
Nrf2 inh: 8.2µM*; 12-LOX inh: 0.5%; IDH1 R132H inh: 4.8%; Nrf2 ARE act: -0.7%[9.22 µM]; A549 tox: -14.6%; LDHA inh: -3.9

Results for O=C(NCc1ccccc1)c1ccc(S(=O)(=O)N2CCCc3ccccc32)cc1 ?
Nrf2 inh: inconclusive; 12-LOX inh: -5.4%; IDH1 R132H inh: 5.7%; Nrf2 ARE act: 2.2%; A549 tox: 2.4%; LDHA inh: -6.6

How did Cc1ccc(NC(=O)c2cccc(OCc3c(C)noc3C)c2)c(C)c1 do in these assays?
Nrf2 inh: inconclusive; 12-LOX inh: -19.3%; IDH1 R132H inh: 0.1%; Nrf2 ARE act: 0.4%; A549 tox: -0.8%; LDHA inh: 6.5

How did COc1ccc(Cl)cc1NS(=O)(=O)c1cccc2cccnc12 do in these assays?
Nrf2 inh: inconclusive; 12-LOX inh: 12.0%; IDH1 R132H inh: 1.0%; Nrf2 ARE act: 12.6µM*; A549 tox: -3.8%; LDHA inh: -0.3

What do the screens show for `CC(C)Cn1c(/C=N/Nc2nc3ccccc3[nH]2)nc2ccccc21`?
Nrf2 inh: 7.31µM*; 12-LOX inh: -11.6%; IDH1 R132H inh: -3.2%; Nrf2 ARE act: 0.4%; A549 tox: -4.1%; LDHA inh: -2.2

How did O=C1OCCC1Sc1ccc2c(c1)OCCO2 (stereo not drawn) do in these assays?
12-LOX inh: 6.6%; LDHA inh: -7.2

What do the screens show for `COc1ccc2[nH]c(C)c(CCNC(=O)c3cc4cccc(OC)c4oc3=O)c2c1`?
12-LOX inh: -4.3%; LDHA inh: 3.0

What do the screens show for `O=C(C1CCCN(Cc2cccc3ccccc23)C1)N1CCc2ccccc2C1` (stereo not drawn)?
12-LOX inh: 0.631µM*; LDHA inh: -8.5

Results for COc1ccccc1C1CCN(Cc2ccccc2)CC1 ?
Nrf2 inh: 11.8%; 12-LOX inh: -2.3%; IDH1 R132H inh: -0.7%; Nrf2 ARE act: -1.1%; A549 tox: 1.3%; LDHA inh: -4.4

Results for CCOc1ccc(OCC)c(NS(=O)(=O)c2cc(-c3cnc(C)o3)ccc2C)c1 ?
12-LOX inh: 6.6%; LDHA inh: 3.2

How did O=C(N/N=C/c1ccccc1)c1ccc(CN2C(=O)c3cccc4cccc2c34)cc1 do in these assays?
Nrf2 inh: -8.0%; 12-LOX inh: -3.6%; IDH1 R132H inh: 5.2%; Nrf2 ARE act: 0.9%; A549 tox: 14.2%; LDHA inh: -1.5

Results for COc1ccc(OC)c(-n2c(-c3cc(-c4ccc(F)cc4)n[nH]3)n[nH]c2=S)c1 ?
Nrf2 inh: -19.9%; 12-LOX inh: inconclusive; IDH1 R132H inh: -0.9%; Nrf2 ARE act: 3.7%; A549 tox: 1.0%; LDHA inh: -10.7

Results for COc1ccccc1CNC(=O)c1c(N)n(CCCN2CCOCC2)c2nc3ccccc3nc12 ?
Nrf2 inh: 18.4µM*; 12-LOX inh: -24.8%; IDH1 R132H inh: 11.4%; Nrf2 ARE act: -0.4%; A549 tox: inconclusive; LDHA inh: 1.9

Screens (PubChem)
